Most compounds without a hit are left out; they make up all but 19% or so of the library.
DT40 TDP1 CPT = qHTS for Inhibitors of human tyrosyl-DNA phosphodiesterase 1 (TDP1): qHTS in cells in presence of CPT; chicken DT40 Tdp1-/-;hTDP1 cells + 20 nM CPT, ATP luminescence, 48 h; Potency, µM (titrated, usually from 46.2 µM), for the others: at the highest dose activity change, negative = growth inhibition, hits mostly inhibitors; 12% of 420,000 active; note: potency is the fitted concentration of half-maximal effect; nearly all actives have a fitted effect of over 55% in size
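Chicken DT40 Tdp1-/- cells complemented with human TDP1, 400 cells/well, exposed to compounds plus 20 nM camptothecin for at least 48 h at 37 C; viability read as ATP content by CellTiter-Glo luminescence.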
DT40 TDP1 no CPT = qHTS for Inhibitors of human tyrosyl-DNA phosphodiesterase 1 (TDP1): qHTS in cells in absence of CPT; DT40 Tdp1-/- hTDP1 cells, no CPT, ATP luminescence, 48 h; Potency, µM (highest dose often 46.2 µM), without a hit: top-dose activity change, negative = growth inhibition, hits mostly inhibitors; 15% of 420,000 active; note: potency is the fitted concentration of half-maximal effect; nearly all actives have a fitted effect of over 55% in size
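Growth kinetics read by CellTiter-Glo luminescence after ≥48 hr at 37 °C. Cells: DT40 Tdp1-/- stably carrying human TDP1, 400 per well, compound exposure in the absence of CPT (DMSO vehicle).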
HT1080 IDH1KD tx = qHTS for induction of synthetic lethality in tumor cells producing 2HG: qHTS for the HT-1080-IDH1KD cell line | 2% of 360,000 active | Potency, µM (doses to about 46.1 µM), without a hit: at the highest dose activity, negative = toxicity, hits mostly cytotoxic | HT-1080 IDH1 knockdown viability, ATP luminescence, 48 h;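 note: potency is the fitted concentration of half-maximal effect; 0% = DMSO wells and -100% = cell-free medium wells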
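Using the IDH1-knockdown HT-1080 line run in the same batch and compound series as the NT line, viability after 48 h at 37 °C was determined by CellTiter-Glo luminescence and expressed as % activity.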
HT1080-NT tox = qHTS for induction of synthetic lethality in tumor cells producing 2HG: qHTS for the HT-1080-NT fibrosarcoma cell line; HT-1080-NT fibrosarcoma viability, CellTiter-Glo ATP luminescence, 48 h; Potency, µM (highest dose often 46.1 µM), for inactives: at the top dose activity, negative = less viability, actives largely listed as cytotoxic; 1.6% of 360,000 active; AID 686970, 2013;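 note: NT is the 2HG producing partner of a matched IDH1 knockdown line; potency is the fitted concentration of half-maximal effect; 0% = DMSO-treated cells and -100% = media-only wells without cells; nearly all actives have a fitted effect of over 55% in size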
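Viability of the 2HG-overproducing fibrosarcoma line after 48 hours of compound exposure at 37 degrees C was determined by luminescence with CellTiter-Glo, and concentration-effect curves were then fitted and categorized.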
IL1B secr inh = qHTS for Inhibitors of Inflammasome Signaling: IL-1-beta AlphaLISA Primary Screen; THP-1 LPS/ATP IL-1B secretion, AlphaLISA, 16 h; active compounds read low; activity change, % at 57.5 µM; 4.7% of 360,000 active; in the data active = activity change below about -50%; inconclusive = mostly about -30% to -49%
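Secreted IL-1B measured by AlphaLISA bead assay after 16 h compound exposure of THP-1 cells; compounds (final up to 57.5 uM) added 1 h before LPS (250 ng/mL) and ATP (1.25 mM) stimulation; lower signal means less secretion.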
The depositor's hits bear a star; ? = inconclusive; · = no result given. Unless noted, calls come from the whole dose curve; as a rule, active = well fitted curve in the direction sought with a large enough effect; inconclusive = small, poorly fitted or top-dose-only effect, or another doubt; inactive = no such curve, though single readings can be large; an effect the other way counts as inactive or inconclusive. Unless noted, % is set by controls: 0 for no effect and ±100 for the full control effect.

SMILES | DT40 TDP1 CPT | DT40 TDP1 no CPT | HT1080 IDH1KD tx | HT1080-NT tox | IL1B secr inh
COc1ccc(S(=O)(=O)N2CCC(C(=O)Oc3ccc(C)cc3)CC2)cc1OC | -22% | -11% | 14% | 7% | 14
CCOC(=O)C(CC)Sc1ncnc2c1c(-c1ccccc1)cn2-c1ccc(OC)cc1 (stereo not given) | ? | 21µM* | · | · | ·
Cc1ccccc1OCC(=O)Nc1sc(C(=O)Nc2cccc(C)c2C)c(C)c1C#N | ? | -23% | 7% | -4% | 5
Cc1cc2c(cc1C)N[C@]1(C[C@H]3CCCC(=O)N4CC[C@@H](C1)[C@@H]34)C(=NC1CCCCC1)N2 | -29% | -25% | · | · | ·
COc1ccc(NC(=O)c2cc(C3CCCCN3S(C)(=O)=O)on2)c(C)c1 (stereo not given) | -11% | -4% | ? | 13% | 0
CCc1nnc(NC(=O)CSc2nc(C)cs2)s1 | ? | -13% | 13% | 27% | -15
O=C(Nc1ccc2c(c1)OCCO2)C(c1ccc(C(F)(F)F)cc1)n1c(=O)c(-c2cc3ccccc3[nH]2)nc2ccccc21 (stereo not given) | ? | ? | 16µM* | ? | -8
C/C(=N/NC(=O)c1ccc(C(C)(C)C)cc1)c1ccccn1 | 0.46µM* | 0.23µM* | 5.8µM* | 7.3µM* | 84
Cc1ccccc1Nc1nc(N)nc(CCl)n1 | 21µM* | 23µM* | 15µM* | 1.2µM* | -94*
CCN(CC)C(=O)c1sc(NC(=O)c2ccoc2C)c(C(=O)OC)c1C | ? | 21µM* | -2% | -5% | ?
O=S(=O)(O)Sc1ccccc1 | 23µM* | 21µM* | ? | -11% | -99*
CCOc1ccc(NC(=O)Cn2c(=O)oc3cc(S(=O)(=O)N4CCC(C)CC4)ccc32)cc1 | 9.2µM* | 8.2µM* | · | · | ·
CCC(Sc1nc2cc3c(cc2c(=O)n1Cc1ccco1)OCO3)C(=O)Nc1ccccc1OC (stereo not given) | 8.2µM* | 8.2µM* | -3% | -14% | -22
Cc1ccccc1Cn1c2ccccc2c2cnn(CC(=O)N3CCN(c4ccccc4)CC3)c(=O)c21 | ? | ? | 3% | 1% | -29
O=C(c1cc2n(n1)C(C(F)(F)F)CC(c1ccco1)N2)N1CCc2ccccc2C1 (stereo not given) | ? | 18µM* | ? | -19% | -8
CCN1c2ccccc2-c2nc(SCC(=O)NCc3ccccc3)ncc2S1(=O)=O | 18µM* | 23µM* | · | · | ·
COc1ccc(C(=O)C2CCN(C(=O)Nc3ccc(C)cc3)CC2)cc1 | 1% | ? | -1% | -23% | -7
Cc1noc(C)c1CSc1nc2ccccc2c(=O)n1-c1ccccc1 | 6.5µM* | 5.8µM* | 9.2µM* | ? | -6
COC(=O)[C@H]1C[C@@]2(O)CN(S(=O)(=O)c3ccc(C)cc3)C[C@@]2(OC(=O)NCc2ccccc2)C[C@H]1C(=O)OC | ? | ? | 4% | 11% | 2
Cc1ccc(C(c2nnnn2Cc2cccs2)N2CCN(Cc3ccc4c(c3)OCO4)CC2)cc1 (stereo not given) | 7.3µM* | 9.2µM* | ? | -18% | -64*
COc1ccc(-n2nc3c(N4CCCC(C(=O)NCc5ccccc5C)C4)nnc(C)c3c2C)cc1 (stereo not given) | 2.9µM* | 5.2µM* | · | · | ·
